Test [1] deals with Zika virus NS2B-NS3 protease. The test can be described thus: Primary screen GU AMC qHTS for Zika virus inhibitors (AID 1347154).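 For activity change, negative = inhibition: 0% = no-inhibitor control and -100% = no-enzyme control.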 Note: nearly all actives have a fitted effect of over 70% in size. Note: potency is the fitted concentration of half-maximal effect. Summed up: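 Unlinked Zika NS2B hydrophilic domain–NS3 protease complex at 25 nM in 10 mM Tris-HCl pH 8.0, 0.01% Tween 20, with an AMC peptide substrate. Fluorescence change (340/450 nm) over 15 min at room temperature, normalized to controls, fitted to 4-parameter Hill.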
Background: qHTS replaces the single test concentration by a dilution series.

Test [2] concerns the target Nucleoprotein (Lymphocytic choriomeningitis virus (strain Armstrong)) (UniProt P09992). The test can be described thus: qHTS for Inhibitors of the Functional Ribonucleoprotein Complex (vRNP) of Lymphocytic Choriomeningitis Arenaviruses (LCMV): LCMV Primary Screen - GLuc reporter signal (AID 1347086; calls by dose curve; note: nearly all actives have a fitted effect of over 70% in size; note: potency is the fitted concentration of half-maximal effect).
The nature of test [3]: Cytotoxicity counterscreen for inhibitors of SARS-CoV-2 cell entry (AID 1645845; calls by dose curve; note: nearly all actives have a fitted effect of over 50% in size). The procedure, abridged: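 Counterscreen run in the same HEK293-ACE2 line as the pseudotyped-particle entry assay, without particles. Viability after 48 h at 37 C was read as ATP luminescence, scaled between cell-containing and cell-free wells.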
A short description of test [4]: Primary qHTS to identify inhibitors of SARS-CoV-2 cell entry (AID 1645846; calls by dose curve; note: nearly all actives have a fitted effect of over 45% in size). The following applies: activity change, negative = inhibition: at 57.1 µM (top of the series) unless noted. The procedure, abridged: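 HEK293-ACE2 (Expi293F, stable hACE2), 1500 cells/well, o/n 37C; cpd 23 nL pin, 1 h; MLV-PP w/ SARS-CoV-2-S (Wuhan-Hu-1, Δ19 C-term); 48 h 37C; Bright-Glo luminescence; normalized vs S-PP and bald PP.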

Test [5] concerns the target Furin (Homo sapiens) (UniProt P09958). The test can be described thus: Furin counterscreen qHTS for Zika virus inhibitors (AID 1347149).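 For activity change, negative = inhibition: purified recombinant full-length human furin enzyme at 5 nM; fluorescence gain from furin cutting a BOC-RVRR-AMC peptide substrate over 15 min; top concentration of the series differs between compounds; plate controls were no-inhibitor control for no effect and no-enzyme control for full effect.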 Note: nearly all actives have a fitted effect of over 70% in size. Note: potency is the fitted concentration of half-maximal effect. Summed up:
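Counterscreen measures cleavage of 2 microM BOC-RVRR-AMC, below its ~15 microM Km, by 5 nM full-length human furin at pH 7.0 after a 15-min compound preincubation. Inhibition derives from the 15-min fluorescence increase at 37C.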

Test [6] concerns Zika virus NS2B-NS3 protease (unlinked). The test can be described thus: Optimization of GU AMC qHTS for Zika virus inhibitors: Unlinked NS2B-NS3 protease assay (AID 1347151).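 Note: 0% = no-inhibitor control and -100% = no-enzyme control; nearly all actives have a fitted effect of over 80% in size.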 The procedure, abridged:
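Fluorescence read-out (340 nm ex / 450 nm em) of AMC peptide cleavage, taken immediately and after 15 min at room temperature (~20% conversion). Enzyme was the unlinked NS2B–NS3 complex at 25 nM in Tris pH 8.0 buffer.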

A short description of test [7]: Vero cells viability qHTS for Zika virus inhibitors (AID 1347167). Note: % is set by controls: 0 for no effect and ±100 for the full control effect. The procedure, abridged: (§1)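 qHTS titration; 24-48 h compound exposure, 37 degrees C/5% CO2; DMEM, 4% FBS; CellTiter Glo ATP luminescence.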
The nature of test [8]: HepG2 cells viability qHTS for Zika virus inhibitors (AID 1347168). Note: % is set by controls: 0 for no effect and ±100 for the full control effect. Summed up: as §1
Test [9] is described as follows: Tertiary RLuc qRT-PCR qHTS assay for Zika virus inhibitors (AID 1347169). Note: nearly all actives have a fitted effect of over 55% in size. Note: potency is the fitted concentration of half-maximal effect. The procedure, abridged: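 Luminescence read-out: live-cell Renilla luciferase substrate applied to infected Vero cells, signal measured after 1-1.5 hrs. Cells had received compound before ZIKV-RLuc (Cambodian strain, MOI 1-2) infection and were incubated 48-72 hrs at 37 degrees C.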
On the technique in general: Quantitative PCR measures a nucleic acid by following its amplification.

A short description of test [10]: Primary qHTS for small molecule stabilizers of the endoplasmic reticulum resident proteome: Secreted ER Calcium Modulated Protein (SERCaMP) assay (AID 1508630). Note: % is set by controls: 0 for no effect and ±100 for the full control effect. Summed up: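 The SH-SY5Y reporter protocol was run at 3 concentrations up to 38.3 uM (primary) or 11 concentrations (follow-up): 16 h compound, 100 nM thapsigargin for 4 h, then extracellular luciferase luminescence.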

Test [11] deals with Cytochrome P450 1A2 (Homo sapiens) (UniProt P05177). The test can be described thus: p450-cyp1a2 (AID 410; calls by dose curve; note: potency is the fitted concentration of half-maximal effect). Summed up: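 20nM CYP1A2, 100uM Luciferin-ME (=Km), 100mM KPO4; cpd 10 min RT; +NADPH regen, 60 min RT; stop/detect 20 min; luminescence. Normalized to furafylline 57 uM = full inhibition.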
The target of test [12] is Glucocorticoid receptor (Homo sapiens) (UniProt P04150). The test can be described thus: GR-GFP Redistribution (AID 450;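 active = compounds whose dose series gives a full or clear partial fitted curve of increased nuclear translocation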; note: potency is the fitted concentration of half-maximal effect). The following applies: U2OS GR-GFP nuclear translocation, laser cytometry, 2 h.
For test [13] the target is unchanged. The test can be described thus: GR-EFC Redistribution (AID 451; calls by dose curve; note: potency is the fitted concentration of half-maximal effect). The following applies: CHO-K1 GR-EFC translocation, beta-gal luminescence, 2 h. Summed up: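 CHO-K1 cells expressing nuclear EA and GR-ED fragments of b-gal; compounds titrated up to 46 uM final, 2 h at 37 C. GR nuclear translocation read as complemented b-gal luminescence after 1 h RT detection.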

Test [14] deals with Mitogen-activated protein kinase 10 (Mus musculus) (UniProt Q61831). The test can be described thus: JNK3 AlphaScreen Assay (AID 530; active = well fitted curve in either direction with a large enough effect, not every such curve was filed as active;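 note: kinase came from lysate of stimulated human HepG2 cells; signal reports phosphorylation of biotinylated GST-cJun 1-79 at Ser73 with 10 µM ATP; % is set by controls: 0 for no effect and ±100 for the full control effect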). The procedure, abridged: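 HepG2 lysate (IL-1b/TNFa pre-activated) + biotin-GST-cJun 1-79 + anti-pSer73 cJun; cpd titration, 15 min RT; ATP 10 uM start; Tris pH 7.6, MgCl2, DTT, vanadate; beads in EDTA buffer; AlphaScreen.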
Test [15] deals with 3',5'-cyclic-AMP phosphodiesterase 4B (Homo sapiens) (UniProt Q07343). The test can be described thus: qHTS Assay for Inhibitors of PDE-IV (AID 607; active = well fitted activation curve with a large enough effect in the main read-out, with a control signal flat, not every such curve was filed as active; note: % of control where 0% means no effect). The procedure, abridged:
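ACTOne HEK293 cells carry a modified cAMP-gated CNG channel and express endogenous PDE4; plated 1000 cells/well, compounds up to 22.9 uM final. Membrane-potential dye fluorescence (ex 535/em 590) was read; parental cells received 10 uM forskolin + 100 uM RO 20-1724.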

The target of test [16] is Cytochrome P450 2C9 (Homo sapiens) (UniProt P11712). The test can be described thus: qHTS Assay for Inhibitors and Substrates of Cytochrome P450 2C9 (AID 883). Note: potency is the fitted concentration of half-maximal effect; nearly all actives have a fitted effect of over 60% in size. The procedure, abridged: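 Signal: luciferase luminescence reporting luciferin produced by CYP2C9. Conditions: 10nM enzyme, Luciferin-H 100uM at KM, 25mM KPO4, 37C, 60 min NADPH-driven reaction. Reference: 57uM sulphaphenazole as 100% inhibition.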

The target in test [17] is Cytochrome P450 3A4 (Homo sapiens) (UniProt P08684). The test can be described thus: qHTS Assay for Activators of Cytochrome P450 3A4 (AID 885). Note: nearly all actives have a fitted effect of over 65% in size. The procedure, abridged:
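CYP3A4 activity: Luciferin-PPXE O-dealkylation, 25uM substrate, 200mM KPO4, RT throughout. Read-out is luciferase luminescence; higher values reflect activation.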

The target in test [18] is Ubiquitin carboxyl-terminal hydrolase 1 (Homo sapiens) (UniProt O94782). The test can be described thus: Inhibitors of USP1/UAF1: Pilot qHTS (AID 504865).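 Note: rhodamine fluorescence freed from ubiquitin-rhodamine substrate followed over time; top concentration of the series differs between compounds; % is set by controls: 0 for no effect and ±100 for the full control effect; nearly all actives have a fitted effect of over 35% in size.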 Summed up:
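1nM USP1/UAF1 + cpd, 15 min RT; start w/ Ub-Rho 150nM final; kinetic FL 480/540 nm, 6 reads q60 s. Buffer 50mM HEPES pH 7.8, 0.5mM EDTA, 1mM TCEP, 0.01% Tween-20, 0.1 mg/ml BSA.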

For test [19], the target named is DNA dC->dU-editing enzyme APOBEC-3G (Homo sapiens) (UniProt Q9HC16). The test can be described thus: qHTS for inhibitors of Vif-A3G interactions: Validation (AID 588379). Note: 0% is about no effect. The procedure, abridged:
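Yellow fluorescence (Ex 488, Em 500-530) of Vif-coexpressing HeLa A3G-eYFP cells, scanned by Acumen cytometer, reports blocked A3G degradation. Cells plated at 700/well overnight at 37 deg C before compound addition, then a further overnight compound incubation at 37 deg C.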

Test [20] has as its system Zika virus NS2B-NS3 protease (linked construct). The test can be described thus: Confirmatory screen NINDS AMC qHTS for Zika virus inhibitors (AID 1347152). Note: potency is the fitted concentration of half-maximal effect; nearly all actives have a fitted effect of over 70% in size. Summed up:
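Linked NS2B-NS3 1 nM, Tris pH 8.0/0.01% Tween 20; cpd 15 min RT dark; + Nle-KRR-AMC 10 µM (Km 18.3 µM); read 0 and 15 min, 340/450 nm; %inh vs controls, 4-param Hill.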

In test [21] the test system is Zika virus NS2B-NS3 protease (unlinked complex). The test can be described thus: Confirmatory screen GU AMC qHTS for Zika virus inhibitors (AID 1347153). The procedure, abridged:
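Noncovalent NS2B hydrophilic domain/NS3 protease complex (25 nM) in 10 mM Tris-HCl pH 8.0, 0.01% Tween 20 was preincubated 15 min at room temperature with compounds. Then 10 µM AMC substrate (Km 18.3 µM) was added; fluorescence was read over 15 min and fitted to a 4-parameter Hill equation.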

Test [22] is described as follows: Confirmatory screen NINDS Rhodamine qHTS for Zika virus inhibitors (AID 1347161).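 Note: purified Zika NS2B-NS3 protease with linked NS2B cofactor domain and Rhodamine110 peptide substrate; plate controls were no-inhibitor control for no effect and no-enzyme control for full effect; nearly all actives have a fitted effect of over 60% in size.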 Summed up:
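Each compound, titrated, sat 15 min with 25 nM linked protease before 1.5 microM Rhodamine110 substrate went in. Fluorescence gain over the next 15 min, in pH 8.0 Tris with Tween 20, gave Hill-fitted curves.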

Structures are written as SMILES. Several values for one entry are separate records, joined by “and”; a condition that tells them apart may be missing. Equal entries are not always repeated. Records with an inconclusive call do not appear. Activity calls are given as the source filed them. Unless noted, calls come from the whole dose curve; as a rule, active = well fitted curve in the direction sought with a large enough effect; inconclusive = small, poorly fitted or top-dose-only effect, or another doubt; inactive = no such curve, though single readings can be large; an effect the other way counts as inactive or inconclusive.

The values below come from PubChem BioAssay (NCATS).

Sequence of Nucleoprotein (Lymphocytic choriomeningitis virus (strain Armstrong)) (P09992 whole entry, looked up): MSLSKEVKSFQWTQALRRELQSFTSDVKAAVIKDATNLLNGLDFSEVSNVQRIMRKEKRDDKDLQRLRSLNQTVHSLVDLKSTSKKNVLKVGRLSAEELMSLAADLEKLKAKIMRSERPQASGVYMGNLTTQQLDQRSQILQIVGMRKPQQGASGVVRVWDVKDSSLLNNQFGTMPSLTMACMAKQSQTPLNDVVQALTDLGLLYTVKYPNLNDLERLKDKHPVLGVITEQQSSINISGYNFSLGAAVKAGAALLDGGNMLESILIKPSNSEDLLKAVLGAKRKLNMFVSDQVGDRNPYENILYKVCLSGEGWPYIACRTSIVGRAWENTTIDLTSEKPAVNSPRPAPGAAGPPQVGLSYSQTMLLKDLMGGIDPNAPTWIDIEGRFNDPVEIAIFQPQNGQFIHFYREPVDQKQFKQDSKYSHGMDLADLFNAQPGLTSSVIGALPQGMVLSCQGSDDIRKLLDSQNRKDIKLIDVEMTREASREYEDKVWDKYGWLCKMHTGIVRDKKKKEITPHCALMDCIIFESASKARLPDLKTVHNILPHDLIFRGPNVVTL
Sequence of Furin (Homo sapiens) (P09958 whole entry, looked up): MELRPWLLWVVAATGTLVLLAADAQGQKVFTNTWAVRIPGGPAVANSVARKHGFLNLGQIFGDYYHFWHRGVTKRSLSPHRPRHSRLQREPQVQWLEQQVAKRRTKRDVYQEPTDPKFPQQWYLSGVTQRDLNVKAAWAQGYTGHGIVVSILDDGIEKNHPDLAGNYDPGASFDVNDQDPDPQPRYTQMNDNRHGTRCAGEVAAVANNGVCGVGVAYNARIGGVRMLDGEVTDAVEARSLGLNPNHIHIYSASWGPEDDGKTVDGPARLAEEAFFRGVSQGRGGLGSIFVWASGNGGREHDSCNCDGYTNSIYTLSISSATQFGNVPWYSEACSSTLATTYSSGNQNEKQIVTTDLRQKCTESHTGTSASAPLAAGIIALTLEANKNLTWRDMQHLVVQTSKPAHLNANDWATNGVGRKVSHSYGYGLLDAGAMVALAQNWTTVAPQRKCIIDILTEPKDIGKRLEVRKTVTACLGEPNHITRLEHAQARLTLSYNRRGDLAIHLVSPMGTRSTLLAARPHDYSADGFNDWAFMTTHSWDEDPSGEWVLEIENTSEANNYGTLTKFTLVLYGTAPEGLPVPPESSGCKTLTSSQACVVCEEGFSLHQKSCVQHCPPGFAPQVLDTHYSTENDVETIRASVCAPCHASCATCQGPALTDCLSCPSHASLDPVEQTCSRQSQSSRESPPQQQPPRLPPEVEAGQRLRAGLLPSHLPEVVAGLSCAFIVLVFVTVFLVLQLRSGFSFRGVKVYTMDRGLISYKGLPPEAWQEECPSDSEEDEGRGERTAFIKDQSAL
Sequence of Glucocorticoid receptor (Homo sapiens) (P04150 whole entry, looked up, the tested form may be a part): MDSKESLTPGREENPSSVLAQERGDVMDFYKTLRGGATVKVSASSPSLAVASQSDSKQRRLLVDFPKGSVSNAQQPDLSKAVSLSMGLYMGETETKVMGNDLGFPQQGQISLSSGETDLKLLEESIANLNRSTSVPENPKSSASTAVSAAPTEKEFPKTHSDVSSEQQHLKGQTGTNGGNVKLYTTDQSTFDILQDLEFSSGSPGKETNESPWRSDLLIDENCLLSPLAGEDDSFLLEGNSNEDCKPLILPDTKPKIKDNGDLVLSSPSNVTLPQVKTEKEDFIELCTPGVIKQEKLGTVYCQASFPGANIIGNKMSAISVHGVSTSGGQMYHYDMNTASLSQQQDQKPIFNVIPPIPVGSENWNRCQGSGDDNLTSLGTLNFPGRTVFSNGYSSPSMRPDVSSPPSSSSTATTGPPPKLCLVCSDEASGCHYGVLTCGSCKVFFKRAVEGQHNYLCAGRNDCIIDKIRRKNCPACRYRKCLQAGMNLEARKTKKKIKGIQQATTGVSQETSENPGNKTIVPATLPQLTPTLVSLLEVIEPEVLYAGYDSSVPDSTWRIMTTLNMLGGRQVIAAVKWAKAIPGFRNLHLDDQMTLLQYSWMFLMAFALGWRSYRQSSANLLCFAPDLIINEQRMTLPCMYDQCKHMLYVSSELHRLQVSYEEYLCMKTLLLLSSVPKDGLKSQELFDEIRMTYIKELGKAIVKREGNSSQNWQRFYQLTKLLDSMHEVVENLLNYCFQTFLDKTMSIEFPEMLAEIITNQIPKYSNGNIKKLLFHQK
Sequence of 3',5'-cyclic-AMP phosphodiesterase 4B (Homo sapiens) (Q07343 whole entry, looked up): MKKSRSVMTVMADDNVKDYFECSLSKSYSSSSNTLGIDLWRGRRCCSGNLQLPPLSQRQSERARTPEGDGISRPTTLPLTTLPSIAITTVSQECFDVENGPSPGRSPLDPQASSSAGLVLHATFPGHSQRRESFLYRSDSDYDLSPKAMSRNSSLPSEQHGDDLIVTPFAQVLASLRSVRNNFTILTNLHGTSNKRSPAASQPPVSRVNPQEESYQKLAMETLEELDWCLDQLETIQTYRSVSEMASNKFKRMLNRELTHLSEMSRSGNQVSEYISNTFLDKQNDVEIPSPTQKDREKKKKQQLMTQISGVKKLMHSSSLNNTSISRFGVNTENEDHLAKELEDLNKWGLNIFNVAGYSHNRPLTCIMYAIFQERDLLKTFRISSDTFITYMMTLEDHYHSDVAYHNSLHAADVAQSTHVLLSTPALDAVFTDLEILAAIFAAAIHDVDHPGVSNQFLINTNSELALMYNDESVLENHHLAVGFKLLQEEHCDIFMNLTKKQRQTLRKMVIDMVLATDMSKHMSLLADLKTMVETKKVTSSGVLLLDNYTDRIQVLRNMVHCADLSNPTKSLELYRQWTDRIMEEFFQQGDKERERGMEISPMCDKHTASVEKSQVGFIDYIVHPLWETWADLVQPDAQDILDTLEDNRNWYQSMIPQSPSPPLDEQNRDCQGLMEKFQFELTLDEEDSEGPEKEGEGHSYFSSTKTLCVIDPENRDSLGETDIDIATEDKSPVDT
Sequence of Cytochrome P450 2C9 (Homo sapiens) (P11712 whole entry, looked up): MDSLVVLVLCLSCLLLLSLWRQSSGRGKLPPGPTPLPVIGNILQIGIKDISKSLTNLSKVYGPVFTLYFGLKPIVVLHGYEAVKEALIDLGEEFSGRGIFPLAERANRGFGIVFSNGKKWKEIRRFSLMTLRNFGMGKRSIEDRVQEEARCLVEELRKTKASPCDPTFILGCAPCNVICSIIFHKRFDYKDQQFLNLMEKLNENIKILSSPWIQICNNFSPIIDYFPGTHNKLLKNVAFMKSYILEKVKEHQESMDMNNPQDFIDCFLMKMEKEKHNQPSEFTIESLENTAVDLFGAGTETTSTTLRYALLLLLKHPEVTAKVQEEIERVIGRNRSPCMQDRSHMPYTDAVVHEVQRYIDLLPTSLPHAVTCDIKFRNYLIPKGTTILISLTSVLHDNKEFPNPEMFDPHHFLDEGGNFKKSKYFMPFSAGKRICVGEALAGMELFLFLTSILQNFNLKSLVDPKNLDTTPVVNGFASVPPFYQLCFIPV
Sequence of Ubiquitin carboxyl-terminal hydrolase 1 (Homo sapiens) (O94782 whole entry, looked up): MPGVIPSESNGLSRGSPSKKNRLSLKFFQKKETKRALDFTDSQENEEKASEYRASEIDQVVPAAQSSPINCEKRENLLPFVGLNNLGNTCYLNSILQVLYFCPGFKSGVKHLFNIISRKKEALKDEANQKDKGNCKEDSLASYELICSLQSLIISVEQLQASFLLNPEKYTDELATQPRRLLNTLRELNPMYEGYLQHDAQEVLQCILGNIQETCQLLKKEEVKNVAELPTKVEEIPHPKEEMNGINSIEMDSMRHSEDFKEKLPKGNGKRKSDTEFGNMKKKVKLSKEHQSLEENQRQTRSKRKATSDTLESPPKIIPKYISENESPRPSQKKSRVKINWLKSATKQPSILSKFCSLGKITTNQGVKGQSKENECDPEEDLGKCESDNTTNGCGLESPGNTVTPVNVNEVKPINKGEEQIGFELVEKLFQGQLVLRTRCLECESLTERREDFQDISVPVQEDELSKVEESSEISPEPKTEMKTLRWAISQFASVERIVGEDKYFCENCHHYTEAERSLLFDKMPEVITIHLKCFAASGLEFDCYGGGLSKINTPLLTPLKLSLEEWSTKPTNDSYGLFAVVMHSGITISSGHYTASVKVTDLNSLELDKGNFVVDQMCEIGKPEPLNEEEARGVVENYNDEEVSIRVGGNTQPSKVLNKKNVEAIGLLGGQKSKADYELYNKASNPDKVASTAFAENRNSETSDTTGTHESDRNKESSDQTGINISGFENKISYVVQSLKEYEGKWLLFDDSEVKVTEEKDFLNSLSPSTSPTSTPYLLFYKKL
Sequence of Cytochrome P450 3A4 (Homo sapiens) (P08684 whole entry, looked up): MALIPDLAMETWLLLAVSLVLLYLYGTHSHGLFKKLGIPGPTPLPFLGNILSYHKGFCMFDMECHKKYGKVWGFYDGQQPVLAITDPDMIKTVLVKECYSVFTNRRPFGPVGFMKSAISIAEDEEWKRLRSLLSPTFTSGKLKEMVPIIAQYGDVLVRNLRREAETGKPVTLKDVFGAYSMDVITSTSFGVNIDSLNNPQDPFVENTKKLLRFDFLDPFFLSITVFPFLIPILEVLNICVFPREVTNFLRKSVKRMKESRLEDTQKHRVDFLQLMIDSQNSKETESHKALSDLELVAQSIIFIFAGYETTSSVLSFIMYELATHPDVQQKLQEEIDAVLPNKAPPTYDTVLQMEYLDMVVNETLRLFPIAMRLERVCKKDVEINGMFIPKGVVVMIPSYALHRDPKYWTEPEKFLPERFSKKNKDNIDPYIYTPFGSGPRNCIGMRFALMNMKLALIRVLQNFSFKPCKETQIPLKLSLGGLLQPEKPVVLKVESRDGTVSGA
Sequence of DNA dC->dU-editing enzyme APOBEC-3G (Homo sapiens) (Q9HC16 whole entry, looked up): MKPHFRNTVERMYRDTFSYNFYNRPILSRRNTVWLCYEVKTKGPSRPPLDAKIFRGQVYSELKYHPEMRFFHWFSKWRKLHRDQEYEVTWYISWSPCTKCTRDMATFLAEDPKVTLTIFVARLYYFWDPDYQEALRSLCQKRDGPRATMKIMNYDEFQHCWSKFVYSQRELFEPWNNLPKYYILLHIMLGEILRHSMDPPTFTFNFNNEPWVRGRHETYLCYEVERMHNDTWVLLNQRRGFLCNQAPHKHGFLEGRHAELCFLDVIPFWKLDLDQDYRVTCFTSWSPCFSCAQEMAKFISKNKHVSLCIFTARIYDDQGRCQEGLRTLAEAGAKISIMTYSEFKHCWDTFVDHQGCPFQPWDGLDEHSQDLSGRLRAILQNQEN

Turning to `C(=C\c1ccccc1)/CN1CCN(CCOC(c2ccccc2)c2ccccc2)CC1`, the Potency entry in [1] is “inactive”.
For the compound `COC(=O)C12OCC34C(CC5C(C)=C(O)C(=O)CC5(C)C3C(O)C1O)OC(=O)C(OC(=O)C=C(C)C)C24` (stereo not drawn), in test [2], the Potency entry was “inactive”.
With `CCC(Oc1ccc(Cl)cc1)C(=O)OC1CC2CCC(C1)N2C` (stereo not drawn), the Potency entry in [1] was “inactive”.
In the case of `COc1ccc(-c2coc3cc(O)cc(O)c3c2=O)cc1`, the Potency result in [2] and in [3] was “inactive” throughout.
For `NCCc1ccccn1`, in test [1], the Potency entry is “inactive”.
Turning to `Cc1ccc2c(=O)c3cccc(CC(=O)O)c3oc2c1C`, in test [2], the Potency was 38.5 µM (active). Also, in [3], the Potency entry was “inactive”. In addition, in [4], the activity change, negative = inhibition is -28.2%.
Regarding `c1ccc2sc(C3(NCC4CC4)CCCCC3)cc2c1`, the Potency result in test [1] was “inactive”.
Take `C[C@H]1O[C@@H](O[C@H]2[C@@H](O)C[C@H](O[C@H]3[C@@H](O)C[C@H](O[C@H]4CC[C@]5(C)C6CC[C@]7(C)[C@@H](C8=CC(=O)OC8)CC[C@]7(O)C6CC[C@@H]5C4)O[C@@H]3C)O[C@@H]2C)C[C@H](O)[C@@H]1O` (stereo partly drawn): the Potency result in test [5], in test [7], in test [8] and in [10] was “inactive” throughout. For the same compound, the result in test [6] was inactive. Moreover, in [9], the Potency is 0.147 µM (active).
As for `Clc1cncc(N2CCNCC2)n1`, the Potency in test [11] is 2 µM (active); in test [12] it was > 46 µM (inactive); in test [13] it was > 46 µM (inactive); in test [16], 2 µM (active); in test [5], 24.1 µM (active) and 10.8 µM (active); in test [20] it was 24.1 µM (active) and 8.57 µM (active). In addition, the Potency in [1] is 15 µM (active). Further, the result in test [14] was inactive. Moreover, the Potency result in test [15], in [17], in test [18], in test [19], in test [21] and in test [22] was “inactive” each time. Besides, the Potency result in [7], in test [8] and in test [9] was “inactive” throughout.
